Some test systems named below: HCT-15 colon; HT29 colon; SNB-75 CNS; SNB-19 CNS; U251 CNS; PC-3 prostate; SK-MEL-5 melanoma; UACC-62 melanoma; LOX IMVI melanoma; SK-MEL-28 melanoma.
Holding throughout (test): NCI-60 one-dose screen, 48 h (100 = growth as untreated, 0 = no growth, -100 = all killed)
Details in all cases: 10 µM unless noted

The panel holds about 83,000 compounds, 20% with a hit somewhere; the sample as a whole holds those more often.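 Treatment: one concentration, 48 hours, 96-well format. Scoring: percent growth, with anything below 10 considered active.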 Unmarked numbers belong to inactive results. Activity calls are given as the source filed them.

With `CCC1(C2CCCC2)NC(=O)NC1=O` (stereo not given), the growth with HCT-15 colon is 92.3%; in the assay on HT29 colon, 94.6%; in the assay on SNB-75 CNS, 93.9%; in the assay on SNB-19 CNS, 98.5%; with U251 CNS, 106%; with PC-3 prostate it was 101%. Besides, the growth was 101% in the assay with SK-MEL-5 melanoma, 99.7% with UACC-62 melanoma, 79.7% in the assay with LOX IMVI melanoma and 98.4% with SK-MEL-28 melanoma.

Turning to `CN1C(=O)N(C)C2C1NN=c1s/c(=C\c3ccccc3)c(=O)n12` (stereo not given), the growth with HCT-15 colon was 27.1%; in the assay on HT29 colon, 77.8%; with SNB-75 CNS, 11.5%; in the assay with SNB-19 CNS it was 45.4%; with U251 CNS, 42.1%; in the assay on PC-3 prostate, 28.2%. In addition, the growth in the assay with SK-MEL-5 melanoma was 41%; in the assay on UACC-62 melanoma, 42.2%; with LOX IMVI melanoma it was 44.6%; with SK-MEL-28 melanoma, 63.2%.

For the molecule `COc1ccc(-c2nc3c(c(=O)n2C(C)=O)C(c2ccc(Cl)cc2)c2sc4c(Cl)cccc4c2O3)cc1` (stereo not given), the growth was -29.1% (active) with HCT-15 colon; -49.4% (active) with HT29 colon; -12.7% (active) in the assay with SNB-75 CNS; 12.7% with SNB-19 CNS; -34.3% (active) with U251 CNS; 1.24% (active) in the assay with PC-3 prostate. The growth was -23.3% (active) in the assay with SK-MEL-5 melanoma, 5.57% (active) in the assay with UACC-62 melanoma, -49.6% (active) in the assay with LOX IMVI melanoma and 23.4% in the assay with SK-MEL-28 melanoma.

As to `CC1(C)OC2C(CO[Si](C)(C)C(C)(C)C)OC(n3c(I)c(C#C[Si](C)(C)C)c(=O)[nH]c3=O)C2O1` (stereo not given), the growth in the assay with HCT-15 colon was 93%; in the assay with HT29 colon, -32.6% (active); with SNB-75 CNS, -71.4% (active); with SNB-19 CNS, 105%; in the assay on U251 CNS, 88.4%; in the assay with PC-3 prostate it was 91.4%. For the same molecule, the growth in the assay with SK-MEL-5 melanoma was 95.9%; in the assay with UACC-62 melanoma, 92.8%; in the assay on LOX IMVI melanoma it was 86.6%; in the assay with SK-MEL-28 melanoma it was -53.9% (active).

Consider `N#Cc1c(-c2ccccn2)[nH]c(=S)[nH]c1=O`, for which the growth in the assay with HCT-15 colon is 96.7%; with HT29 colon, 96%; in the assay with SNB-75 CNS it was 105%; with SNB-19 CNS it was 126%; with U251 CNS, 99.8%; in the assay with PC-3 prostate, 103%. Further, the growth in the assay with SK-MEL-5 melanoma is 106%; in the assay on UACC-62 melanoma it was 118%; in the assay on LOX IMVI melanoma it was 104%; with SK-MEL-28 melanoma, 112%.

As to `COc1cc(/C=C2\C(=O)ON=C2C)cc(OC)c1OC`, the growth is 102% in the assay with HCT-15 colon; 103% in the assay on HT29 colon; 80.4% in the assay with SNB-75 CNS; 95.6% in the assay on SNB-19 CNS; 100% in the assay with U251 CNS; 97.3% in the assay on PC-3 prostate. For the same molecule, the growth was 101% in the assay with SK-MEL-5 melanoma, 97% in the assay with UACC-62 melanoma, 96.2% with LOX IMVI melanoma and 103% in the assay with SK-MEL-28 melanoma.

As for `N#CCN1C(=O)C2C3=C(CCCC3)SC2N=C1CN1CCCC1` (stereo not given), the growth with HCT-15 colon was 74.4%; in the assay with HT29 colon, 110%; with SNB-75 CNS, 88.3%; with SNB-19 CNS, 106%; in the assay with U251 CNS, 102%; in the assay with PC-3 prostate it was 48.5%. Moreover, the growth is 98.2% in the assay with SK-MEL-5 melanoma, 83.6% with UACC-62 melanoma, 97.7% in the assay on LOX IMVI melanoma and 120% in the assay on SK-MEL-28 melanoma.

On to `CC/C=C\C/C=C\C[C@H](O)C/C=C1/C(=O)C=C[C@@H]1C/C=C\CCCC(=O)O`, for which the growth in the assay on HCT-15 colon is 48%; in the assay on HT29 colon, 12.6%; in the assay with SNB-75 CNS, 80.7%; with SNB-19 CNS, 44.3%; in the assay with U251 CNS, -27.9% (active); in the assay with PC-3 prostate it was 30.1%. Moreover, the growth was 20.7% in the assay on SK-MEL-5 melanoma, -43.4% (active) in the assay on UACC-62 melanoma, -10.1% (active) with LOX IMVI melanoma and 17.5% in the assay with SK-MEL-28 melanoma.

Regarding `COc1cc(N=Nc2ccc(N)cc2)c(OC)cc1N=Nc1ccccc1.[Cl][Zn][Cl]`, the growth was 91.2% in the assay with HCT-15 colon; 113% in the assay on HT29 colon; 80.9% with SNB-75 CNS; 105% with SNB-19 CNS; 104% with U251 CNS; 90.7% in the assay with PC-3 prostate. Besides, the growth is 102% in the assay with SK-MEL-5 melanoma, 92.2% in the assay on UACC-62 melanoma, 88% with LOX IMVI melanoma and 109% in the assay with SK-MEL-28 melanoma.

For `C[C@@]1(CCC#N)[C@H]2CC[C@@H]3[C@H]4[C@H](C(=O)/C=C/c5cccnc5)CC[C@]4(C#N)CC[C@@]3(C)[C@]2(C)CC[C@H]1C(=O)/C=C/c1cccnc1`, the growth with HCT-15 colon was 31.5%; with HT29 colon, 24.1%; in the assay on SNB-75 CNS, 72.7%; in the assay with SNB-19 CNS, 86.9%; with U251 CNS, 64.1%; in the assay with PC-3 prostate it was 65%. In addition, the growth in the assay on SK-MEL-5 melanoma was 77.3%; in the assay on UACC-62 melanoma, 52.4%; in the assay on LOX IMVI melanoma, 17.5%; in the assay on SK-MEL-28 melanoma, 97.3%.

Consider `COC(=O)[C@]12CC[C@@H](C)[C@H](C)[C@@H]1C1=CC[C@@H]3[C@@]4(C)C(C=O)=C[C@@](C)(COC(C)=O)[C@@H]4C(=O)C[C@@]3(C)[C@]1(C)CC2`, for which the growth was 21.5% in the assay with HCT-15 colon; 23.8% in the assay with HT29 colon; 33.5% in the assay with SNB-75 CNS; 37.4% in the assay with SNB-19 CNS; 27.1% with U251 CNS; 13.3% in the assay on PC-3 prostate. The growth was 51.9% in the assay with SK-MEL-5 melanoma, 42.1% in the assay with UACC-62 melanoma, 33.5% with LOX IMVI melanoma and 65.5% in the assay on SK-MEL-28 melanoma.

The values are drawn from PubChem BioAssay (NCI).
